Experiment [1] in a line: ATG_GLI_CIS: Attagene CIS-FACTORIAL HepG2 Assay for human Zinc Finger Protein GLI1 (AID 2282945). The conditions noted are these: HepG2, Attagene cis-factorial reporter mRNA, GLI element; actives raise or lower the signal. A digest of the protocol:
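HepG2 cells transiently transfected with cis-promoter multiplexed reporter units report endogenous transcription factor activity. After 24 h chemical exposure, reporter mRNA was quantified by RT-PCR, 6-FAM labelling, HpaI digestion and capillary electrophoresis, with bidirectional fitting against DMSO.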

Experiment [2] concerns the target Bile acid receptor (Homo sapiens) (UniProt Q96RI1). Description: ATG_IR1_CIS: Attagene CIS-FACTORIAL HepG2 Assay for human Nuclear Receptor Subfamily 1 Group H Member 4 (NR1H4), IR1 submotif (AID 2282946). Particulars: IR1 reporter transcription, actives raise or lower the signal. A digest of the protocol: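 Readout: reporter transcript levels by RT-PCR with fluorescent capillary electrophoresis, from HepG2 cells transiently transfected with multiplexed cis-regulated reporters and dosed 24 h. Gain- or loss-of-signal fitted versus DMSO negative control.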

A short description of experiment [3]: ATG_GRE_CIS: Attagene CIS-FACTORIAL HepG2 Assay for human Glucocorticoid Response Elements (GRE) (AID 2282947). Particulars: HepG2 GRE cis-reporter, Attagene multiplex mRNA; actives raise or lower the signal. A digest of the protocol: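 Cells (HepG2) bearing transfected cis-promoter reporter transcription units were treated with chemical for 24 hours. Reporter mRNA was measured via RT-PCR with capillary electrophoresis, and activity was fitted in both directions relative to DMSO.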

Experiment [4] can be described thus: ATG_ISRE_CIS: Attagene CIS-FACTORIAL HepG2 Assay for human Interferon Regulatory Factor 1 (IRF1) binding to an Interferon-Stimulated Response Element (ISRE) (AID 2282948). Particulars: HepG2 ISRE cis-reporter (Attagene), mRNA transcription readout; actives raise or lower the signal. A digest of the protocol: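 Signal reflects induction or loss of ISRE-linked reporter mRNA in transiently transfected HepG2 cells after a 24 h treatment, detected by fluorescent RT-PCR fragments on capillary electrophoresis and normalised to DMSO.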

Experiment [5] can be described thus: ATG_M_32_CIS: Attagene CIS-FACTORIAL HepG2 Assay for M32 Transcription Factor (Internal Marker) (AID 2282949).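 Also: background control marker of the multiplexed CIS panel rather than a real target.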 The conditions noted are these: HepG2 Attagene cis-factorial M32 reporter, mRNA; actives raise or lower the signal. Put shortly:
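HepG2 human liver cells transiently transfected with cis-promoter-driven multiple reporter transcription units, dosed 24 h. Reporter mRNA quantified by RT-PCR, FAM-labelled primer extension, HpaI digest and capillary electrophoresis; bidirectional fit versus DMSO baseline.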

Experiment [6] can be described thus: ATG_M_06_CIS: Attagene CIS-FACTORIAL HepG2 Assay for M06 Transcription Factor (Internal Marker) (AID 2282950). Particulars: HepG2 Attagene CIS-FACTORIAL M06 internal marker reporter; actives raise or lower the signal. A digest of the protocol: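 HepG2 liver cells, 24 h exposure. Reporter transcripts from transfected cis-element constructs quantified by RT-PCR/capillary electrophoresis fluorescence. Bidirectional curve fit against DMSO.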

Experiment [7] has as its target Hypoxia-inducible factor 1-alpha (Homo sapiens) (UniProt Q16665). Put plainly: ATG_HIF1a_CIS: Attagene CIS-FACTORIAL HepG2 Assay for human Hypoxia Inducible Factor 1 (HIF1A) (AID 2282951). The conditions noted are these: HepG2 Attagene cis-factorial HIF1a reporter transcription; actives raise or lower the signal. Put shortly:
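Transient MRTU transfection of human HepG2 liver cells, 24 h compound treatment, then total RNA isolation, oligo(dT) reverse transcription, PCR amplification, fluorescent labelling and capillary electrophoresis of reporter fragments. Gain or loss relative to DMSO.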

The target in experiment [8] is Hepatocyte nuclear factor 6 (Homo sapiens) (UniProt Q9UBC0). Description: ATG_HNF6_CIS: Attagene CIS-FACTORIAL HepG2 Assay for human Hepatocyte Nuclear Factor 6 (HNF6) (AID 2282952). The conditions noted are these: HepG2 Attagene cis-factorial HNF6 reporter transcription; actives raise or lower the signal. A digest of the protocol: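 Endogenous factor activity read in transiently transfected HepG2 via promoter-regulated reporter transcripts. RNA harvested 24 h post-dosing, reverse-transcribed, PCR-amplified, FAM-labelled, HpaI-digested and resolved by capillary electrophoresis; fitted in both directions against DMSO.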
Hepatocyte nuclear factor 6 (Homo sapiens), sequence (Q9UBC0 whole entry, looked up): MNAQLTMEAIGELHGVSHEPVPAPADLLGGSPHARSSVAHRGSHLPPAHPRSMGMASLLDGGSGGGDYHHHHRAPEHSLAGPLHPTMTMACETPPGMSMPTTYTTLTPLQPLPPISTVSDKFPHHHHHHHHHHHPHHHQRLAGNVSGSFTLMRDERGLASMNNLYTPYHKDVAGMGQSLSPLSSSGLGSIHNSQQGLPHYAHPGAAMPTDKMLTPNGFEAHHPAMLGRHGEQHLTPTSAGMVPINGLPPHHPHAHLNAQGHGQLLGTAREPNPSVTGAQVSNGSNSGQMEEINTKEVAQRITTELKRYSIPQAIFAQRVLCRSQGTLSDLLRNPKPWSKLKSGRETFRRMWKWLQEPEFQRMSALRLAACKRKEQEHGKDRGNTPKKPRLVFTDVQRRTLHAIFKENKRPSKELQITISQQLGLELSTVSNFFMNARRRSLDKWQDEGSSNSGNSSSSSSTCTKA

Experiment [9] addresses Heat shock factor protein 1 (Homo sapiens) (UniProt Q00613). Description: ATG_HSE_CIS: Attagene CIS-FACTORIAL HepG2 Assay for human Heat Shock Transcription Factor 1 (HSE) (AID 2282953). The conditions noted are these: HepG2 HSE cis-reporter, Attagene RNA transcription; actives raise or lower the signal. A digest of the protocol: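 Endogenous transcription factor activity captured via cis-promoter reporter units transfected into HepG2; treatment lasted 24 h. Fluorescence intensity of reporter fragments analysed with bidirectional curve fitting, DMSO baseline.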

The nature of experiment [10]: ATG_MRE_CIS: Attagene CIS-FACTORIAL HepG2 Assay for human Metal Responsive Element (MRE) (AID 2282954). Particulars: HepG2 MRE cis-reporter transcription, Attagene multiplex; actives raise or lower the signal. A digest of the protocol: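 Cells were transfected with cis-promoter reporter transcription units, then dosed for 24 h. RNA was reverse-transcribed, amplified, fluorescently labelled and resolved by capillary electrophoresis, and activity was fitted in both directions relative to DMSO.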

Active and inactive are the calls of the source. The calls were made as follows: active = hit-call score of the fitted dose curve at least 0.9, where 1 is the maximum; inactive = score below 0.9.

Heat shock factor protein 1 (Homo sapiens), sequence (Q00613 whole entry, looked up, the tested form may be a part): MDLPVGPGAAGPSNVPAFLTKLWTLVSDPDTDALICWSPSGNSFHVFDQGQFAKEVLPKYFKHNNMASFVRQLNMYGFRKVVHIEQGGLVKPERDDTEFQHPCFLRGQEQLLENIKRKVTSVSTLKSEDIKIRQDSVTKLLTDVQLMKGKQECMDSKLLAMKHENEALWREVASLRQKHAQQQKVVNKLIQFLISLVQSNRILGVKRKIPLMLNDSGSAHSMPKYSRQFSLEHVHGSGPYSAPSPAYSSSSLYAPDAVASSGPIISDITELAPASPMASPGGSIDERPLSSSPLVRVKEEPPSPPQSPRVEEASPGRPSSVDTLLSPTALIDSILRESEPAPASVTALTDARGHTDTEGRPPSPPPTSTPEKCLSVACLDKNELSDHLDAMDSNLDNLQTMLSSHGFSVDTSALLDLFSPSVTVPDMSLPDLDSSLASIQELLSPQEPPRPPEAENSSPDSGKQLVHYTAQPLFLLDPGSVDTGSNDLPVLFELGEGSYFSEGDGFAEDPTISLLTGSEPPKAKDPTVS
Hypoxia-inducible factor 1-alpha (Homo sapiens), sequence (Q16665 whole entry, looked up, the tested form may be a part): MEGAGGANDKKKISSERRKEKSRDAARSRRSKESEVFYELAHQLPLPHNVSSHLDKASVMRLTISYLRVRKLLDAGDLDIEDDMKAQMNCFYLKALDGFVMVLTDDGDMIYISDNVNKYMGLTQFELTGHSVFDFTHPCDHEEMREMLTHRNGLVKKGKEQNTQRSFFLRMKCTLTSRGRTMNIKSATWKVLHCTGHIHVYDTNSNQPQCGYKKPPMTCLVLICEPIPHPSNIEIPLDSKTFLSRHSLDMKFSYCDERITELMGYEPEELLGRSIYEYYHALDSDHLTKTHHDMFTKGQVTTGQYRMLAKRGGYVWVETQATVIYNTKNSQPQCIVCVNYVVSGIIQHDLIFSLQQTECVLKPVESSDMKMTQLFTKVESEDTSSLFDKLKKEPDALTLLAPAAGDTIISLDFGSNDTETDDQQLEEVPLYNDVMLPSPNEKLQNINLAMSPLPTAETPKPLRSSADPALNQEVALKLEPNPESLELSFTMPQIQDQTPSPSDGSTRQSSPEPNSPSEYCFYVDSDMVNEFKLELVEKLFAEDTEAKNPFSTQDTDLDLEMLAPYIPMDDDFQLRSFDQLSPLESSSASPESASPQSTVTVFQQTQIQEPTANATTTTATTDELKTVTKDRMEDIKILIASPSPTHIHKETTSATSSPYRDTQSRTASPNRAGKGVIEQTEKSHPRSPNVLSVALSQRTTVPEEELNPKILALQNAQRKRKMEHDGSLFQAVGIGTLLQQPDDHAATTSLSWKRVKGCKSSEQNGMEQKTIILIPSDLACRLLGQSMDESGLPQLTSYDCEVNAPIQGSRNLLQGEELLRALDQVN
Bile acid receptor (Homo sapiens), sequence (Q96RI1 whole entry, looked up): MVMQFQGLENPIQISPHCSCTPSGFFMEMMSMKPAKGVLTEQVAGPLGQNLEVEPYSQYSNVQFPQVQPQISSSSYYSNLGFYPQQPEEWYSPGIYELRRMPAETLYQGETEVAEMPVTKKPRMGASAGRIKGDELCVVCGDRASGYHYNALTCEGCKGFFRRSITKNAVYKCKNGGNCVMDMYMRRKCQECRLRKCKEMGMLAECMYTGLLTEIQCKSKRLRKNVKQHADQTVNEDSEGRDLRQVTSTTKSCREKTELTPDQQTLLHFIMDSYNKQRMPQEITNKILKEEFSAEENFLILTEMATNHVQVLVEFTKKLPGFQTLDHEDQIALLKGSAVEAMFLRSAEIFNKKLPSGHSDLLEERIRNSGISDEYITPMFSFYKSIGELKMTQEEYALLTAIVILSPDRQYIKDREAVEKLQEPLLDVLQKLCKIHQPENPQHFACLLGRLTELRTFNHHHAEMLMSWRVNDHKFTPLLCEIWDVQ

In the case of `CC(C)(O)CCc1ccccc1`, the outcome in experiment [1], in [2], in experiment [3], in experiment [4], in experiment [5] and in experiment [6] was inactive. Besides, the compound was called inactive in experiment [7], in experiment [8], in experiment [9] and in [10].

Regarding `CCc1cccc(O)c1`, the outcome in experiment [1], in experiment [2], in experiment [4], in experiment [5], in [6] and in [7] was inactive. Moreover, the compound was classed as inactive in experiment [8], in experiment [9] and in experiment [10].

As usually defined, the AC50 is the concentration giving half of the maximal activity seen. `O=S1(=O)CC(Cl)(Cl)C(Cl)(Cl)C1`: the result in [1], in [3], in experiment [5], in experiment [6], in experiment [7] and in experiment [8] was inactive. Moreover, in experiment [9], the outcome was inactive. The AC50 in [2] was 5.49 µM (active); in experiment [4], 1.37 µM (active); in experiment [10] it was 6.29 µM (active).

For `CN(C)CCC=C1c2ccccc2CCc2ccccc21`, the result in experiment [1], in experiment [2], in experiment [3], in [5], in [6] and in [8] was inactive. The call in [9] was inactive. Moreover, the concentration at half-maximal activity (AC50) in experiment [4] is 21.5 µM (active); in experiment [10], 43.2 µM (active).

On to `C=C1CC/C=C(\C)CC[C@@H]2[C@@H]1CC2(C)C`, for which the result in [1], in experiment [4], in experiment [5], in experiment [6], in experiment [7] and in experiment [8] was inactive. The call in experiment [9] and in experiment [10] was inactive. The AC50 in experiment [2] was 81.9 µM (active).

Turning to `CCCCCCCCSCc1cc(C)c(O)c(CSCCCCCCCC)c1`, the outcome in experiment [1], in experiment [2], in experiment [3], in [4], in experiment [5] and in experiment [6] was inactive. Besides, the outcome in [7], in experiment [8], in [9] and in experiment [10] was inactive.

Regarding `CC(O)COCC(C)O` (stereo not given), the outcome in [1], in experiment [2], in experiment [3], in experiment [4], in experiment [5] and in [6] was inactive. Moreover, the call in experiment [7], in experiment [8], in experiment [9] and in experiment [10] was inactive.

For the compound `CCCCCCCCOS(=O)(=O)O`, the call in experiment [1], in experiment [2], in experiment [3], in experiment [4], in experiment [5] and in [6] was inactive. Besides, the outcome in [7], in [8], in [9] and in experiment [10] was inactive.

Turning to `COc1ccc2[nH]cc(CCNC(C)=O)c2c1`, the compound was classed as inactive in experiment [1], in [2], in experiment [3], in experiment [4], in experiment [5] and in experiment [6]. The compound was called inactive in experiment [8], in [9] and in [10].

On to `CCO[Si](CCC#N)(OCC)OCC`, for which the outcome in experiment [1], in experiment [2], in experiment [3], in [4], in experiment [5] and in experiment [6] was inactive. Also, the result in experiment [7], in [8], in [9] and in experiment [10] was inactive.

As for `NC(=O)c1cccnc1`, the result in experiment [1], in experiment [2], in [3], in experiment [4], in experiment [5] and in experiment [6] was inactive. Moreover, the result in experiment [7], in experiment [8], in [9] and in experiment [10] was inactive.

Take `CN1CCc2cccc3c2[C@H]1Cc1ccc(O)c(O)c1-3`: the compound was called inactive in [1], in experiment [2], in experiment [3], in [5], in experiment [6] and in experiment [8]. Moreover, the compound was called inactive in experiment [9] and in experiment [10]. Further, the concentration at half-maximal activity (AC50) in [4] was 13.3 µM (active).

Consider `C=C(C)C(=O)OCCOCCOC(=O)C(=C)C`, for which the result in [1], in [2], in experiment [4], in experiment [5], in experiment [6] and in experiment [7] was inactive. The call in [8], in [9] and in [10] was inactive.

Consider `CCC(=O)OCC=Cc1ccccc1`, for which the compound was classed as inactive in experiment [1], in experiment [2], in experiment [3], in experiment [4], in experiment [5] and in [6]. The compound was classed as inactive in experiment [7], in experiment [8], in experiment [9] and in [10].

As to `CC(CO)(CO)[N+](=O)[O-]`, the compound was called inactive in experiment [1], in experiment [2], in experiment [3], in experiment [4], in experiment [5] and in experiment [6]. Besides, the compound was classed as inactive in experiment [7], in experiment [8] and in [10].

`CC(=O)c1ccc2ccccc2c1`: the call in experiment [1], in [2], in [3], in experiment [4], in [5] and in experiment [6] was inactive. The call in experiment [7], in [8], in experiment [9] and in experiment [10] was inactive.

In the case of `NC(N)=S`, the compound was called inactive in [1], in experiment [2], in experiment [3], in experiment [4], in [5] and in [6]. Moreover, the outcome in [7], in experiment [8] and in experiment [10] was inactive.

With `C1=COCCC1`, the call in experiment [1], in experiment [2], in [3], in experiment [4], in experiment [5] and in experiment [6] was inactive. The outcome in experiment [7], in experiment [8], in experiment [9] and in experiment [10] was inactive.

With `CC(=O)c1ccc(O)cc1`, the compound was classed as inactive in [1], in experiment [2], in experiment [3], in [4], in [5] and in experiment [6]. The result in experiment [7], in experiment [8], in experiment [9] and in [10] was inactive.

As for `CCCCOCC(C)OCC(C)O` (stereo not given), the outcome in experiment [1], in [2], in [4], in experiment [5], in experiment [6] and in experiment [7] was inactive. Also, the outcome in experiment [8], in experiment [9] and in [10] was inactive.

As for `CCCO`, the outcome in [1], in experiment [3], in experiment [4], in experiment [5], in experiment [6] and in experiment [7] was inactive. Besides, the call in [8], in [9] and in experiment [10] was inactive.

As for `CC(C)(C)C1CCC(O)CC1` (stereo not given), the compound was classed as inactive in experiment [1], in experiment [3], in experiment [4], in experiment [5], in experiment [6] and in [7]. Further, the call in experiment [8], in [9] and in experiment [10] was inactive.

For the compound `C=CC(O)CCCCC` (stereo not given), the outcome in experiment [1], in [2], in experiment [4], in experiment [5], in experiment [6] and in experiment [8] was inactive. Also, the call in [9] and in experiment [10] was inactive. In addition, the concentration at half-maximal activity (AC50) in experiment [7] was 26.9 µM (active).

Consider `CC/C=C\CCOC(=O)C(C)C`, for which the compound was called inactive in experiment [1], in experiment [3], in experiment [4], in experiment [5], in [6] and in experiment [7]. Moreover, the compound was classed as inactive in experiment [8], in experiment [9] and in experiment [10].

Turning to `Cc1cc(O)c(C)c(C)c1O`, the compound was classed as inactive in experiment [1], in experiment [3], in experiment [4], in experiment [5], in experiment [6] and in experiment [7]. Further, the compound was classed as inactive in experiment [8], in [9] and in [10].

Regarding `CCCO[Si](OCCC)(OCCC)OCCC`, the compound was called inactive in experiment [1], in [3], in [4], in [5], in experiment [6] and in experiment [7]. Moreover, the result in experiment [8], in experiment [9] and in [10] was inactive.

The record behind these values is PubChem BioAssay (EPA / NIEHS).
